PubChem BioAssay (NCI)
Several values for one entry are separate records, joined by “and”; a condition that tells them apart may be missing. Identical values can stand only once. About 83,000 compounds went through this panel and 20% of them were active in at least one assay; those are over-represented in the sample as a whole.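 Plates (96-well) were seeded with cells, treated with compound at one concentration, and incubated for 48 hours before percent growth was determined.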 Activity calls are given as the source filed them. How the source made its calls: active means growth percent below 10; inactive means the rest.

These compounds were tested on MDA-MB-468 breast (assay: NCI-60 one-dose screen, 48 h (100 = growth as untreated, 0 = no growth, -100 = all killed)). Details: 10 µM unless noted.
For `COc1cc2c3c(n(CCCN4CCC[C@H]4C(N)=O)c(=O)c2cc1OC)-c1cc2c(cc1C3=O)OCO2`, the growth was 11.8% (inactive).
`CC(C)(C)Nc1nc2c(OCCc3ccccc3)cccn2c1-c1ccccc1Cl` was tested, and the growth was -27.8% (active).
In the case of `NC(=S)NNC1CCCCC1`, the growth is reported as 99% (inactive).
For `COC(=O)CCC1=C(CC(=O)OC)C(C)=N/C1=C\c1[nH]c(-c2ccc[nH]2)cc1OC`, the growth was 61.9% (inactive).
For `CC(=O)OCC1OC(n2cnc3c(=S)nc(N)[nH]c32)C(OC(C)=O)C1OC(C)=O` (stereo not given), the growth was 68.5% (inactive).
For `COCC[C@H]1CCC/C=C/[C@@H]2C[C@H](O)C[C@H]2[C@H](O)/C=C/C(=O)O1`, the growth was -50.7% (active).
`COc1cc(C2C3=C(COC3=O)N(CCO)c3cc4c(cc32)OCCO4)cc(OC)c1O` (stereo not given) was tested, and the growth was -24.4% (active).
With `CC1(C)C=Cc2cc(/C(N)=N/C(N)=N/c3nc4ccccc4s3)ccc2O1` the growth was 74.1% (inactive).
For `Cc1ccccc1-c1cc(Cc2ccc(F)cc2)c(=O)[nH]n1`, the growth was 109% (inactive).
In the case of `COc1cc(-c2nc(-c3nnc(-c4cccnc4)o3)c3ccccn23)cc(OC)c1OC`, the growth is reported as 104% (inactive).
For `Cc1ccc(Cc2cnc(NC(=O)c3cc(C)oc3C)s2)cc1`, the growth was 31.5% (inactive).
In the case of `CCCCCCNC(=O)Oc1ccc(/C(=C(/C)c2ccccc2)c2ccc(OCCN(C)C)cc2)cc1`, the growth is reported as 71.5% (inactive).
`NC(=O)CC1(c2ccccc2)CCCCC1` was tested, and the growth was 104% (inactive).
With `NC(N)=Nc1ccc(Nc2cccc(Nc3ccc(Cl)c(C(F)(F)F)c3)c2)cn1` the growth was -7.19% (active).
In the case of `O[C@H](c1cc(C(F)(F)F)nc2c(C(F)(F)F)cccc12)[C@@H]1CCCCN1`, the growth is reported as 27.3% (inactive) and -6.87% (active).
With `NS(=O)(=O)c1ccc(CCN2C(=O)/C(=C\c3ccccc3)C=C2c2ccc(Cl)cc2)cc1` the growth was 103% (inactive).
In the case of `O=C(c1ccccc1)C(Sc1ccccc1)c1ccccc1` (stereo not given), the growth is reported as 88.7% (inactive).
With `COc1cc2cc(COc3nccc(-c4ccc(Cl)cc4)n3)c(=O)[nH]c2cc1OC` the growth was 80.1% (inactive).
With `COc1ccc2c(c1)CC[C@H](O)/C2=C/c1cc(OC)c(OC)c(OC)c1` the growth was 17.6% (inactive).
For `CC(=O)O[C@]1(C(C)=O)CC[C@H]2[C@@H]3C=C(Cl)C4=CC(=O)CC[C@]4(C)[C@H]3CC[C@@]21C`, the growth was 105% (inactive).
With `O=C(c1ccccc1)N(C(=S)NCCc1ccc(Cl)cc1)c1ccccc1` the growth was 30.3% (inactive).
`N#Cc1cccc(F)c1` was tested, and the growth was 111% (inactive).
In the case of `COC1=CC(c2ccc[nH]2)=N/C1=C\c1[nH]c(C)c(C(=O)CCC(=O)Oc2ccc3c(c2)CCC2C3CC[C@]3(C)[C@@H](O)CC[C@@H]23)c1C` (stereo not given in full), the growth is reported as 39.4% (inactive).
For `C[C@H]1OC(=O)/C=C/[C@@H](O)[C@@H](O)CCCCCCCC[C@@H]1O`, the growth was 97.2% (inactive).
For `COc1cc(/C=C2\CCC/C(=C\c3ccc(OCC4CO4)c(OC)c3)C2=O)ccc1OCC1CO1` (stereo not given), the growth was 20.1% (inactive).
`CN1CCN(CCCN2c3ccccc3Sc3ccc(C(F)(F)F)cc32)CC1` was tested, and the growth was -2.21% (active).
`Nc1c(Br)cc2c(c1Br)Cc1cc([N+](=O)[O-])ccc1-2` was tested, and the growth was -54.8% (active).
With `CCCCCCCCCCC(CN(CC)CC)C(O)c1ccccc1` (stereo not given) the growth was -61.2% (active).
For `C=CCn1c(C)nc2cc(Nc3nc(Nc4ccc5nc(C)n(CC=C)c5c4)nc4ccccc34)ccc21`, the growth was 118% (inactive).
In the case of `COc1cccc(-c2nc(-c3ccc(NC(=O)C(C)C)cc3)[nH]c2-c2ccnc(Br)c2)c1`, the growth is reported as 26.4% (inactive).
With `O=C(/C=C/c1ccco1)Nc1ncc(Cc2cccc(C(F)(F)F)c2)s1` the growth was 10.1% (inactive).
In the case of `O=C(CCN1CCOCC1)Nc1cccc(-n2cc(-c3ccncc3)c(-c3ccc(Cl)c(O)c3)n2)c1`, the growth is reported as 25.2% (inactive).
With `CCOC(=O)C/C(=N\Nc1cc(=O)[nH]c2ccc(Cl)cc12)C(=O)OCC` the growth was 98.6% (inactive).
`O=C(/C=C/c1ccccc1)c1ccc(Nc2nc(NCCO)nc(Nc3ccc(Cl)cc3)n2)cc1` was tested, and the growth was 64.5% (inactive).
In the case of `O=C(Cn1c2c(c3ccccc31)CCCC2)Nc1ccc(-c2nc3ccccc3s2)cc1`, the growth is reported as -19.5% (active).
In the case of `CCC(C)(O)Cc1ccc(Cl)cc1` (stereo not given), the growth is reported as 101% (inactive).
With `CCN1C(=O)/C(=c2\sc3n(c2=O)NC2C(N=3)N(CC)C(=O)N2CC)c2ccccc21` (stereo not given) the growth was 27% (inactive).
With `Cc1ccc2nc(-c3ccc(C(=O)NNC(=S)Nc4ccccc4)cc3)[nH]c2c1` the growth was 98.6% (inactive).
`Cc1c(F)cc(C(N)=O)cc1NCC(=O)Nc1ccc([N+](=O)[O-])cc1` was tested, and the growth was 92.4% (inactive).
`COc1cc(-c2nc3sc4c(c3c(=O)[nH]2)CCCCCC4)cc(OC)c1OC` was tested, and the growth was 20% (inactive).
